Assay results published in the supplement of paper PMC11732987, “Enantioselective OTUD7B fragment discovery through chemoproteomics screening and high-throughput optimisation” (Communications Chemistry, 2025).

Key:
Experiment in all cases: log2 ratio of Biotin-Ahx-Ub-VS probe labelling (fragment/DMSO); higher = less target engagement (more negative = stronger competition), active = hit call of the paper (q ≤ 0.05, log2 ratio ≤ -1)
Settings in all cases: compound concentration: 200 uM; treatment time: 3 h
USP42 = molecular target: T1, USP42 (UniProt Q9H9J4)
T1 sequence (whole entry): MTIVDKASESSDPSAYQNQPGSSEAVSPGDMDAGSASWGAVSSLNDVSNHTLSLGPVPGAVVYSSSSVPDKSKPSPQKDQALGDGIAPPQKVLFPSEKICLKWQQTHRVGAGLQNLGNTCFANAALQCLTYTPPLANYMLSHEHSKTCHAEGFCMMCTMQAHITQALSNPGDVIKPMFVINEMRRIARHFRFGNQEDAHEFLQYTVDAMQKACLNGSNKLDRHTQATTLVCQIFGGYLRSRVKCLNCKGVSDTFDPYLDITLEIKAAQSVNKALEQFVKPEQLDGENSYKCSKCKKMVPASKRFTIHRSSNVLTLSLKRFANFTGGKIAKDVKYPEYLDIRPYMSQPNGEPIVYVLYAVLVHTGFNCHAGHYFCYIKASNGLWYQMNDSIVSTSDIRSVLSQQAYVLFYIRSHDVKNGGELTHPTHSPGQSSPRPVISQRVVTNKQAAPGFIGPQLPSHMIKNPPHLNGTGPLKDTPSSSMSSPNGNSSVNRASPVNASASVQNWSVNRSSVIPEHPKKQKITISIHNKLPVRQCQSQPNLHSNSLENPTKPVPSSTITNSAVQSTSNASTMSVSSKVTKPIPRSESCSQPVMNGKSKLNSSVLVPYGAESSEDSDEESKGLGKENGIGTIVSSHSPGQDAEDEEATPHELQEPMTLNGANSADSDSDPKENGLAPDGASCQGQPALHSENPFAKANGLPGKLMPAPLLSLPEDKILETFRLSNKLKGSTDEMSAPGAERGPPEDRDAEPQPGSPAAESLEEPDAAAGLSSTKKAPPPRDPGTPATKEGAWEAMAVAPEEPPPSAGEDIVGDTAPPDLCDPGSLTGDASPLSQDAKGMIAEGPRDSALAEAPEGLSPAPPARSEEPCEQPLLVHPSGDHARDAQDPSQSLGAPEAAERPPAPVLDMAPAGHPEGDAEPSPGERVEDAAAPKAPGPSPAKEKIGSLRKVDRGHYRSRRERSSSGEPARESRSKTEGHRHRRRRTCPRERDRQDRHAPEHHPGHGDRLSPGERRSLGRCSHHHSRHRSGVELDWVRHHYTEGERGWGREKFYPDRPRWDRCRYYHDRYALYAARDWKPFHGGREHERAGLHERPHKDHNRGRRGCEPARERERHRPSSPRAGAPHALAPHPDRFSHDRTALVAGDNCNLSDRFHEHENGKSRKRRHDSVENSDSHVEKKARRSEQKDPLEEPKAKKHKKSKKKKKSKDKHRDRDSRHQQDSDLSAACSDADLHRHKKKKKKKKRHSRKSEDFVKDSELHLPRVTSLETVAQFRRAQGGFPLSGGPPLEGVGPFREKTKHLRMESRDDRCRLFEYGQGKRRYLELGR
Procedure, shortened: (§1)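 HEK293T lysate, 495 µg per sample in Tris/CHAPS/IGEPAL buffer with protease inhibitors, was treated in triplicate with fragment at 200 µM or vehicle for 3 h and then with Biotin-Ahx-Ub-VS at 0.5 µM final for 1 h. Labelled DUBs were NeutrAvidin-enriched, digested with LysC and trypsin, and run by diaPASEF LC-MS/MS. Spectronaut label-free quantities were global-median-normalised, and values are average log2 fragment/vehicle ratios by unpaired t-test on proteins with ≥2 unique peptides.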

USP46 = USP46 (UniProt P62068)
Procedure, shortened: as §1

USP47 = molecular target: T2, USP47 (UniProt Q96K76)
T2 sequence (whole entry): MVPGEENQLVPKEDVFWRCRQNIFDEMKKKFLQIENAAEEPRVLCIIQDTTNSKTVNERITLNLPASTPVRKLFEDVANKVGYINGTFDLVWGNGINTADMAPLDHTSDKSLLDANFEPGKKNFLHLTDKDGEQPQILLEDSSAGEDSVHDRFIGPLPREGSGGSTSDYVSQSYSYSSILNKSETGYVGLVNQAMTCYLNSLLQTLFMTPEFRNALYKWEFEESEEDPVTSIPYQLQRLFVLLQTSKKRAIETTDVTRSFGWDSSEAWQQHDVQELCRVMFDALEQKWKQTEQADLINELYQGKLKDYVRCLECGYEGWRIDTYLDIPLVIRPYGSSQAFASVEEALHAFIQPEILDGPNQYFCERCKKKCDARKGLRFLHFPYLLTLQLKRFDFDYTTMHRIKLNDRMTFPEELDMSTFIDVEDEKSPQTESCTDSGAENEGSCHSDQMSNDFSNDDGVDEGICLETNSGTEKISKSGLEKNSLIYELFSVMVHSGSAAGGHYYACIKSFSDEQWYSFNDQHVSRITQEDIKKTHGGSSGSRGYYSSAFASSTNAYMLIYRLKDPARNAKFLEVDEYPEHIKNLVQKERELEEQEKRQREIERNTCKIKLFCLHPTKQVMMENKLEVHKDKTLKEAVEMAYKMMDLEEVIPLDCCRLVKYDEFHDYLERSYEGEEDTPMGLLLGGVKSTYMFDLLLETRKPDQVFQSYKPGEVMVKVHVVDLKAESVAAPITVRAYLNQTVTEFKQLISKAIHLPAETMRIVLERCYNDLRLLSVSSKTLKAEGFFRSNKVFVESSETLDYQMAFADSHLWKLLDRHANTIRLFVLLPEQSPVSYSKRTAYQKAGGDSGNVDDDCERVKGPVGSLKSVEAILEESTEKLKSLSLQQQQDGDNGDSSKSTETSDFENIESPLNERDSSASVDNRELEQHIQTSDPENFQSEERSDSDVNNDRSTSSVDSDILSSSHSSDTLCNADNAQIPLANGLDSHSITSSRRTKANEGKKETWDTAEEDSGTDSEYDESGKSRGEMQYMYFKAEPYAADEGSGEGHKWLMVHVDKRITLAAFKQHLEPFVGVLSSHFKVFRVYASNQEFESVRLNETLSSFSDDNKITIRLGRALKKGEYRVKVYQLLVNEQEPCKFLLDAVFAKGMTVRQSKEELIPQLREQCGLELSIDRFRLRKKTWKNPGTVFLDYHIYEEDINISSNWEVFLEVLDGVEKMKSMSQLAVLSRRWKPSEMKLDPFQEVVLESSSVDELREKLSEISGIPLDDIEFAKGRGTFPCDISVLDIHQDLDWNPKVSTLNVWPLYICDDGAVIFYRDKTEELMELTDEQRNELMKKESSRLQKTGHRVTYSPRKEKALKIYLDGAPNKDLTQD
Procedure, shortened: as §1

USP48 = molecular target: T3, USP48 (UniProt Q86UV5)
T3 sequence (whole entry): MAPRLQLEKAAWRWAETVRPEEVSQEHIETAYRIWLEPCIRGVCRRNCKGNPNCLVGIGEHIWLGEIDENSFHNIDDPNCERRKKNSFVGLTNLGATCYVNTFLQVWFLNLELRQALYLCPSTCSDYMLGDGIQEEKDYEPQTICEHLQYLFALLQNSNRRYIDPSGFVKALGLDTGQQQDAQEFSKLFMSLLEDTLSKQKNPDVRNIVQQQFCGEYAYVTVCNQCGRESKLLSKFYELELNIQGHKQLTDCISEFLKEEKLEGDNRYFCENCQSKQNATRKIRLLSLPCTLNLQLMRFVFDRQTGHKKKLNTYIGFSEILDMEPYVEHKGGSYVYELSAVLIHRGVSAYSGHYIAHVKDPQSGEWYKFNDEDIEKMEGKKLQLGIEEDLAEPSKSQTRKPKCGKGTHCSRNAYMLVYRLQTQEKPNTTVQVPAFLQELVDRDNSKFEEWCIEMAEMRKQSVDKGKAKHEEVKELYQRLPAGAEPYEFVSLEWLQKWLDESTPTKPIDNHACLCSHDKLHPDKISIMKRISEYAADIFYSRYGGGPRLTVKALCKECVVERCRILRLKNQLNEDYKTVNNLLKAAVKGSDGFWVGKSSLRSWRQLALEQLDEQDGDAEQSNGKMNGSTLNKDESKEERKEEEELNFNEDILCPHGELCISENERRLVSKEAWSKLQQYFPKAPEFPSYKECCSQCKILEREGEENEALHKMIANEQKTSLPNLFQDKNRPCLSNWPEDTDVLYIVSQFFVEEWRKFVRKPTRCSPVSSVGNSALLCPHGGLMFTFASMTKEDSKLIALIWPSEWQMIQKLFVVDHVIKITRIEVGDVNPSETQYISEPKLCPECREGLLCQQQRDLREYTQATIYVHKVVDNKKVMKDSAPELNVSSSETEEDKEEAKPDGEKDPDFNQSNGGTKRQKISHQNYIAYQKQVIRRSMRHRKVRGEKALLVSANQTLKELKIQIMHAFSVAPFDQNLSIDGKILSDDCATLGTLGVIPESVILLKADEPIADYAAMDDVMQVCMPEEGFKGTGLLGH
Procedure, shortened: as §1

USP5 = molecular target: T4, USP5 (UniProt P45974)
T4 sequence (whole entry): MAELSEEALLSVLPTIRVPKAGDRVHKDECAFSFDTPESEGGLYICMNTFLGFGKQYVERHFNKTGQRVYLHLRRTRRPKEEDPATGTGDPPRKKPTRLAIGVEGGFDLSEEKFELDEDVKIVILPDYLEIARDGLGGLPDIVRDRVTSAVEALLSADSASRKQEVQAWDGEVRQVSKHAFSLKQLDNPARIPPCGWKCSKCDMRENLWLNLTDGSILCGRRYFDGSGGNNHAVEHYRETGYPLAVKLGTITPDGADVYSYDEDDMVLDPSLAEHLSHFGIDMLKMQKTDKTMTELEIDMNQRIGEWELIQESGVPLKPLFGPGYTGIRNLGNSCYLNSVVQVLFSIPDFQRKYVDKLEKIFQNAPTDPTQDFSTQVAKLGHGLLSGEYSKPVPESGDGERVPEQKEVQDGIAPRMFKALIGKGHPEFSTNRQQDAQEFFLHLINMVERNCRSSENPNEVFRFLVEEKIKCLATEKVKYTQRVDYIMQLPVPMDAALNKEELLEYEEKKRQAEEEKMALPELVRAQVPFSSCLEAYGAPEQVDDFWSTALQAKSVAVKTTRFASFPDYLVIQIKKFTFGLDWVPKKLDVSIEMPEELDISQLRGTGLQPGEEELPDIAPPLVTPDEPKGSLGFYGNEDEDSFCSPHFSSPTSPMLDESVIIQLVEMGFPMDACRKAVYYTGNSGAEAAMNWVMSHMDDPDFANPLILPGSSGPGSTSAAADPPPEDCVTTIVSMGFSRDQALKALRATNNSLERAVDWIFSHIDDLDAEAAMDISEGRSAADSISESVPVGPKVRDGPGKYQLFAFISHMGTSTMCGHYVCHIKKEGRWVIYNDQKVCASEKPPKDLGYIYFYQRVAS
Procedure, shortened: as §1

USP54 = USP54 (UniProt Q70EL1)
Procedure, shortened: as §1

USP7 = USP7 (UniProt Q93009)
Procedure, shortened: as §1

USP8 = molecular target: T5, USP8 (UniProt P40818)
T5 sequence (whole entry): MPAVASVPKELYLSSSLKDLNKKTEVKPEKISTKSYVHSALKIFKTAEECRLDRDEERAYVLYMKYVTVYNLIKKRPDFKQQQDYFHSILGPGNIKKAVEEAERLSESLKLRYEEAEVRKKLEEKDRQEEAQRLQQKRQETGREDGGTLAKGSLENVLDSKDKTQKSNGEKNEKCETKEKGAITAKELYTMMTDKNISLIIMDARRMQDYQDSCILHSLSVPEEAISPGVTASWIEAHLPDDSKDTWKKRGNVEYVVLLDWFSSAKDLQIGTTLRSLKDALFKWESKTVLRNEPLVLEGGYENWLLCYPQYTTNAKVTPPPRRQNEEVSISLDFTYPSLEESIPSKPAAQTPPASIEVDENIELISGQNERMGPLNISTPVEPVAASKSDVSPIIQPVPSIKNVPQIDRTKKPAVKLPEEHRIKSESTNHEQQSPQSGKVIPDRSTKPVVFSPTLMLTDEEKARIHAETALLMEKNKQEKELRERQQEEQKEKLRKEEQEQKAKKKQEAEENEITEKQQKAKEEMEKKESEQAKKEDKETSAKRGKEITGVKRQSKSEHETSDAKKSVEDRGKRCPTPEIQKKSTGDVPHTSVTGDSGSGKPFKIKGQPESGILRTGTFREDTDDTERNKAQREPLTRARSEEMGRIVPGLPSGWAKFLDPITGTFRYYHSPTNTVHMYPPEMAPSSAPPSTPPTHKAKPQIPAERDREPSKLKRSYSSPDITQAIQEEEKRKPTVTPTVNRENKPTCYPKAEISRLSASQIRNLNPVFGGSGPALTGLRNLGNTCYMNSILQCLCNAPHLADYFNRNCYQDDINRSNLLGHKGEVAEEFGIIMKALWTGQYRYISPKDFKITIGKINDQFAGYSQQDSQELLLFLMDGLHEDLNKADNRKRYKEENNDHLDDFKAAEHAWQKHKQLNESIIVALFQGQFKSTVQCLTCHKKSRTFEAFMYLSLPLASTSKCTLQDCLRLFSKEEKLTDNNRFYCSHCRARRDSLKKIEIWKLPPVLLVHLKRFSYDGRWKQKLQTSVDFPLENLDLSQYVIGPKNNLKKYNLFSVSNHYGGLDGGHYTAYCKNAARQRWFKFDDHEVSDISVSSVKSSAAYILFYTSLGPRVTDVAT
Procedure, shortened: as §1

USP9X = USP9X (UniProt Q93008)
Procedure, shortened: as §1

UniProt O00487 = molecular target: UniProt O00487
Procedure, shortened: as §1

Measured: log2 ratio of Biotin-Ahx-Ub-VS probe labelling

Sequence of USP46 (P62068 whole entry): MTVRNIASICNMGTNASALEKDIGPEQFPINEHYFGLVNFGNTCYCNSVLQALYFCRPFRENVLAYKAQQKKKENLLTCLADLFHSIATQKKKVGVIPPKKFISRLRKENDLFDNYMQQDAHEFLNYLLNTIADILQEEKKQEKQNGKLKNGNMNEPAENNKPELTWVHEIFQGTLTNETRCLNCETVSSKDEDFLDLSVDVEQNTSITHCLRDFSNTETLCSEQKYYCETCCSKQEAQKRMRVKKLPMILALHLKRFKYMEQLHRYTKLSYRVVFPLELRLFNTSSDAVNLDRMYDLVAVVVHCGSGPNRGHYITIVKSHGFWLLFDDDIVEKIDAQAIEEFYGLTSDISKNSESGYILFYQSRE
Sequence of USP54 (Q70EL1 whole entry): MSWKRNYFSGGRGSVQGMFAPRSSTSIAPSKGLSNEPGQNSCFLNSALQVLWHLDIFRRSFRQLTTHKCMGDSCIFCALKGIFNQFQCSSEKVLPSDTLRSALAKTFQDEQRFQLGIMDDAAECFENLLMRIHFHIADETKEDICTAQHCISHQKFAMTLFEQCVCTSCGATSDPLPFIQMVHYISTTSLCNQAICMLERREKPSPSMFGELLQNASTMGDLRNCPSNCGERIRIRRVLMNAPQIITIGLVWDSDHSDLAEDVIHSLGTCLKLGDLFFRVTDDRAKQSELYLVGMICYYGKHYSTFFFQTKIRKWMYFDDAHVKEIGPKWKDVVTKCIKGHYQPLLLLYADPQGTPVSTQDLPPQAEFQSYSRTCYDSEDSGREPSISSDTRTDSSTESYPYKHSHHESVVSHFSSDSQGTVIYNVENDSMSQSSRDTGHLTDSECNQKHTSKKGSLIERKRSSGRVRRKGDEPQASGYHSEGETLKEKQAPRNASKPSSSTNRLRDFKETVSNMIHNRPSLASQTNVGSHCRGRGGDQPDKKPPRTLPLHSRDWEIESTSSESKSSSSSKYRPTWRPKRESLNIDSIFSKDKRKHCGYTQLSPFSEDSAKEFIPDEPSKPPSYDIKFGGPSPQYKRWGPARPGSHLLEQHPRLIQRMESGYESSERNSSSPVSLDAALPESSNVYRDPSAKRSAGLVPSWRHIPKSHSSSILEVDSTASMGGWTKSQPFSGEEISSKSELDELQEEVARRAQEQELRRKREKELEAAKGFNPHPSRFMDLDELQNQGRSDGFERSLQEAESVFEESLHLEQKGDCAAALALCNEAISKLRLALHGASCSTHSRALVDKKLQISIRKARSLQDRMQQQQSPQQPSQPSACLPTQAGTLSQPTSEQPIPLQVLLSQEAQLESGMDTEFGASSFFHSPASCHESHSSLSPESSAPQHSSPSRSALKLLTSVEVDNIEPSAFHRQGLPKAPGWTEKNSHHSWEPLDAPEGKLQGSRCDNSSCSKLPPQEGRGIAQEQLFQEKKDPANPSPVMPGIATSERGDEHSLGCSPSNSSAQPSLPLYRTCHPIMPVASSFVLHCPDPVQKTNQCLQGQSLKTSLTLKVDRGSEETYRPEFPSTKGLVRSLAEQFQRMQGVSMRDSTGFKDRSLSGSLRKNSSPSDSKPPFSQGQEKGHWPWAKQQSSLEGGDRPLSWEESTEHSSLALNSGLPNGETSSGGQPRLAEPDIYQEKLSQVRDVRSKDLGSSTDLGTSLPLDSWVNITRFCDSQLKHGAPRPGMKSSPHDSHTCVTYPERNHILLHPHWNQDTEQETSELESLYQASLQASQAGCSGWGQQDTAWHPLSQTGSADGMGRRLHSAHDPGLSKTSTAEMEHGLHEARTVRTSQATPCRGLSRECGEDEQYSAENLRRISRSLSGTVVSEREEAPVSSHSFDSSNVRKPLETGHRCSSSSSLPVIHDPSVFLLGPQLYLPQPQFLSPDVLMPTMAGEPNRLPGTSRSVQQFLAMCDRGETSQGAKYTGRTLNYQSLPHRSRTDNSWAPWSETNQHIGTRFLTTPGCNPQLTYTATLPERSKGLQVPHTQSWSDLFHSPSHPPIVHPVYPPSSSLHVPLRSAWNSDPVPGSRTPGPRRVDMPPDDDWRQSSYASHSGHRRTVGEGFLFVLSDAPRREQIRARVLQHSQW
Sequence of USP9X (Q93008 whole entry): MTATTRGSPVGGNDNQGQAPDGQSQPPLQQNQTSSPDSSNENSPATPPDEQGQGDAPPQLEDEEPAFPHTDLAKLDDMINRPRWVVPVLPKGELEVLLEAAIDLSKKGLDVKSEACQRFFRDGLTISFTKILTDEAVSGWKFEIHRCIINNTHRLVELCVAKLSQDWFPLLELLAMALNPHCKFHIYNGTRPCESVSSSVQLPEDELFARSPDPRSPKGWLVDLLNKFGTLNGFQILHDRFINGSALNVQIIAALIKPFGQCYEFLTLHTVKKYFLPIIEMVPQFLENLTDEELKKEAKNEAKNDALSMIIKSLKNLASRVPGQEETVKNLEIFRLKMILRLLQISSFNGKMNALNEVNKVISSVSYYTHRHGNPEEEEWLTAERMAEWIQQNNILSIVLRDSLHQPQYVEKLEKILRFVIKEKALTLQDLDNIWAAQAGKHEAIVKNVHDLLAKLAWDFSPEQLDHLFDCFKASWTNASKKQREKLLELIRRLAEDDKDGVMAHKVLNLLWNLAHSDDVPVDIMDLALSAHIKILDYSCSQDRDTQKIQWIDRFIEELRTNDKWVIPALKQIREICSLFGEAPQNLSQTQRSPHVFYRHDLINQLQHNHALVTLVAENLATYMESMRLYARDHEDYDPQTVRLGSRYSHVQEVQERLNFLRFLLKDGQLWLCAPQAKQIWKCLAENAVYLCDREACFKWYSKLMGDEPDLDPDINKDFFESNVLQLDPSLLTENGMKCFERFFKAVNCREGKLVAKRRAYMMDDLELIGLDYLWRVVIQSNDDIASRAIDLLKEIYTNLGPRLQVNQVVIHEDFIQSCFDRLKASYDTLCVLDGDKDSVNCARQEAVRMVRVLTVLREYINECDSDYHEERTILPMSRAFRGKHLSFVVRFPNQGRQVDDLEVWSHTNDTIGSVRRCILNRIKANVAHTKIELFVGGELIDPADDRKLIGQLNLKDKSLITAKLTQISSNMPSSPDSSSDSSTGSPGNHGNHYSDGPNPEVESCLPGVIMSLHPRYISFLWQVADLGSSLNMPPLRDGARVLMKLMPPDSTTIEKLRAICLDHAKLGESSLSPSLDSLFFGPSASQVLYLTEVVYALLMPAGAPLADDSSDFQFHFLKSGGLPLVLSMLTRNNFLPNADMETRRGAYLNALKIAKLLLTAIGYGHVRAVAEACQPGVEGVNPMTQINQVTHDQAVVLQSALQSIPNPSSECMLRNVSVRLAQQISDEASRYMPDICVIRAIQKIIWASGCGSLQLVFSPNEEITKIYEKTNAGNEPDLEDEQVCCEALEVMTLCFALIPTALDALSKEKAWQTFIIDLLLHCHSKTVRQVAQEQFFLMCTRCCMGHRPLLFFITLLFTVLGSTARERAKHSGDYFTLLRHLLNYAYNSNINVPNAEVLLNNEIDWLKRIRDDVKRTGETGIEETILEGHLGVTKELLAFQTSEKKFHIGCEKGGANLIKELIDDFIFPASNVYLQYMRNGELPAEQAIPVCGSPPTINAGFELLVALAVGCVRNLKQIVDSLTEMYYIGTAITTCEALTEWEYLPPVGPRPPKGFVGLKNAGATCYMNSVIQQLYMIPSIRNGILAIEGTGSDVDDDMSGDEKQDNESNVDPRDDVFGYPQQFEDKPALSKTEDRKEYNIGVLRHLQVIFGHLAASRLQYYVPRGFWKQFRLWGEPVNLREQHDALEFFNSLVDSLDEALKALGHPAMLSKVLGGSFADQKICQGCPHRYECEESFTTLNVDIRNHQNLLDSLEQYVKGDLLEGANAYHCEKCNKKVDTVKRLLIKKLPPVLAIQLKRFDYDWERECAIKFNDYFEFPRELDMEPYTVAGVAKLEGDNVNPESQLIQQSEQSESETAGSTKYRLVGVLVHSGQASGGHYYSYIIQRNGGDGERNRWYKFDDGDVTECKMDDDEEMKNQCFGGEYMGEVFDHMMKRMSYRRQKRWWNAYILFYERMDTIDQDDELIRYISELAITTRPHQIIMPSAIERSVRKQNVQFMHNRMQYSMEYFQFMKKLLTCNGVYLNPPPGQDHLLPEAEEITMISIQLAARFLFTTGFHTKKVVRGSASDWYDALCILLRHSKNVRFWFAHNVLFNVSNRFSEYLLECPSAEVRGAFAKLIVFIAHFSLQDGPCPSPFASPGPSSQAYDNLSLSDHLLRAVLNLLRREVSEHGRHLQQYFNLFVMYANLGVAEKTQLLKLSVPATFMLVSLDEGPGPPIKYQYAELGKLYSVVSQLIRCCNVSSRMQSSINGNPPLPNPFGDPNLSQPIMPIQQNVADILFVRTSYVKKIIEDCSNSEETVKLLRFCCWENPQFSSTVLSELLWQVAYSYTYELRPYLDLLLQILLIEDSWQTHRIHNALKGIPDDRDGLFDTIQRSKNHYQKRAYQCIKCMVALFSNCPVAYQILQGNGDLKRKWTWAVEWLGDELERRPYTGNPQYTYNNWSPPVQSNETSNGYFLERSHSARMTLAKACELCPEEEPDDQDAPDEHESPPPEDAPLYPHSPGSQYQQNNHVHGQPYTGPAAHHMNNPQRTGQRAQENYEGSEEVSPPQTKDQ
Sequence of UniProt O00487 (O00487 whole entry): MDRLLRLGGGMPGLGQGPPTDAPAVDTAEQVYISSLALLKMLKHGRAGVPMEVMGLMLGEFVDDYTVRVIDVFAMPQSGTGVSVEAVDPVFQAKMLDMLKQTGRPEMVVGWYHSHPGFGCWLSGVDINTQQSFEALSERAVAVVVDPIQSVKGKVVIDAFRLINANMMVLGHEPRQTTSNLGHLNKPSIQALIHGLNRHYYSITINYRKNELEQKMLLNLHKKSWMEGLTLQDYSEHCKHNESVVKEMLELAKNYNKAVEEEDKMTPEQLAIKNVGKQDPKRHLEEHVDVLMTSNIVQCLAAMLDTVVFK

O=C(CCl)NC1(c2ccc3c(c2)OCCO3)CCCC1
inactive: USP42 -0.0517 | USP46 -0.105 | USP47 -0.898 | USP48 -0.261 | USP5 0.179 | USP54 1.09 | USP7 -0.305 | USP8 -0.374 | USP9X -0.378 | UniProt O00487 -0.176

O=C(CCl)N1CCC(c2nc3ccccc3o2)CC1
inactive: USP42 -0.0372 | USP46 -0.0557 | USP47 -0.397 | USP48 -0.598 | USP5 0.186 | USP54 0.726 | USP7 -0.746 | USP8 -0.0637 | USP9X -0.351 | UniProt O00487 -0.154

O=C(CCl)Nc1cc2c(cc1Cl)OCCCO2
inactive: USP42 0.621 | USP46 0.0317 | USP47 -0.676 | USP48 -0.438 | USP5 0.232 | USP54 -0.0568 | USP7 -0.0845 | USP8 -0.029 | USP9X 0.118 | UniProt O00487 -0.147
